Data published in PubChem BioAssay AID1159580 (chemical genetic matrix, 2015).
Screen size: about 5,500 compounds; about 2,000 (36%) were called active. Roughly 18% stayed inconclusive and do not appear here. No stated cut-off is given here; in the data, active means normalized growth mostly below about 0.91 (no sharp cut-off); inconclusive means no clear call, values can overlap the other calls; inactive means mostly above about 0.92. Some of the results follow.

Assay: chemical genetic growth profiling, strain panel (AID 1159580);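 further: tested at 20 µM; growth read once vehicle control cultures reached saturation at 30 °C; 1 = growth at the plate median or of vehicle wells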
Conditions: growth OD
[1] = S. cerevisiae deletion strains, locus YAL013W, strain DEP1, stronger effect = lower value
[2] = S. cerevisiae deletion strains, locus YBR229C, strain ROT2, stronger effect = lower value
[3] = S. cerevisiae deletion strains, locus YDL101C, strain DUN1, stronger effect = lower value
[4] = S. cerevisiae deletion strains, locus YDL134C, strain PPH21, stronger effect = lower value
[5] = S. cerevisiae deletion strains, locus YDR150W, strain NUM1, stronger effect = lower value
[6] = S. cerevisiae deletion strains, locus YEL061C, strain CIN8, stronger effect = lower value
[7] = S. cerevisiae deletion strains, locus YGR078C, strain PAC10, stronger effect = lower value
[8] = S. cerevisiae deletion strains, locus YHR030C, strain SLT2, stronger effect = lower value
[9] = S. cerevisiae deletion strains, locus YHR087W, strain rtc3, stronger effect = lower value
[10] = S. cerevisiae deletion strains, locus YJR043C, strain POL32, stronger effect = lower value
[11] = S. cerevisiae deletion strains, locus YJR075W, strain HOC1, stronger effect = lower value
[12] = S. cerevisiae deletion strains, locus YLR039C, strain RIC1, stronger effect = lower value
[13] = S. cerevisiae deletion strains, locus YLR058C, strain SHM2 (second series), stronger effect = lower value
[14] = S. cerevisiae deletion strains, locus YLR085C, strain ARP6, stronger effect = lower value
[15] = S. cerevisiae deletion strains, locus YLR262C, strain YPT6, stronger effect = lower value
[16] = S. cerevisiae deletion strains, locus YML094W, strain GIM5, stronger effect = lower value
[17] = S. cerevisiae deletion strains, locus YMR219W, strain ESC1, stronger effect = lower value
[18] = S. cerevisiae deletion strains, locus YMR263W, strain SAP30, stronger effect = lower value
[19] = S. cerevisiae deletion strains, locus YNL153C, strain GIM3, stronger effect = lower value
[20] = S. cerevisiae deletion strains, locus YNL298W, strain CLA4 (second series), stronger effect = lower value
[21] = S. cerevisiae deletion strains, locus YNL322C, strain KRE1, stronger effect = lower value
[22] = S. cerevisiae deletion strains, locus YNR030W, strain Alg12, stronger effect = lower value
[23] = S. cerevisiae deletion strains, locus YPL055C, strain LGE1, stronger effect = lower value
[24] = S. cerevisiae deletion strains, locus YPL241C, strain CIN2, stronger effect = lower value
[25] = S. cerevisiae deletion strains, locus YPR135W, strain CTF4, stronger effect = lower value

Measured: normalized growth

COc1ccc(C(=O)CN2CCN(c3cc(C)nc4ccccc34)CC2)cc1
inactive: [1] 1.01 | [2] 1.01 | S. cerevisiae deletion strains, locus YCL061C, strain MRC1, stronger effect = lower value 1 | [3] 0.968 | [4] 0.994 | [5] 0.982 | [6] 0.979 | [7] 1 | [8] 0.905 | [9] 0.994 | S. cerevisiae deletion strains, locus YJL187C, strain SWE1, stronger effect = lower value 1 | [10] 1 | [11] 1.01 | [12] 0.956 | [13] 1.01 | [14] 0.987 | [15] 0.942 | [16] 0.957 | [17] 0.997 | [18] 1.04 | S. cerevisiae deletion strains, locus YMR307W, strain GAS1, stronger effect = lower value 1.09 | [19] 1.01 | [20] 0.975 | [21] 0.998 | [22] 0.994 | S. cerevisiae deletion strains, locus YOL006C, strain TOP1, stronger effect = lower value 0.995 | [23] 1.01 | [24] 1.05 | [25] 0.944 | S. cerevisiae strains, strain wild type, stronger effect = lower value 1

COc1ccc(Oc2cc(C)nc3ccccc23)cc1
active: [6] 0.884 | [8] 0.269 | S. cerevisiae deletion strains, locus YKL190W, strain CNB1, stronger effect = lower value 0.906 | [12] 0.606 | [14] 0.527 | [15] 0.701 | [24] 0.845 | [25] 0.397
inactive: [1] 1.01 | [2] 1 | [3] 1.02 | [4] 0.989 | [5] 1.02 | [7] 1.01 | [9] 0.999 | [10] 1 | [11] 1.02 | [13] 1 | [16] 0.941 | [17] 1.01 | [18] 1.02 | [19] 0.991 | [20] 0.876 | [21] 1.01 | [22] 0.967 | [23] 1.02
